Rows were chosen to be rich in hits. Some 7.1% of all compounds tested hit in one or more screens of this group.
S2 tox – cell viability loss in ATXN counter-screen; S2 cells (HEK-293 line with an ATXN2-luciferase reporter) viability, CellTiter-Fluor protease fluorescence, 24 h; Potency, µM (titrated, usually from 56.7 µM), actives largely listed as cytotoxic; AID 651635; 400,000 tested, 0.49% active; note: potency is the fitted concentration of half-maximal effect; nearly all actives have a fitted effect of over 40% in size
ATXN2 expr inh – reduces ATXN2 reporter expression in HEK-293 cells. HEK-293 ATXN2-luciferase reporter, luminescence, 24 h. Potency, µM (series often up to 57 µM), without a hit: at the highest dose activity change, negative = inhibition, actives largely listed as inhibitors. 360,000 tested, 0.72% active. AID 1745845; note: potency is the fitted concentration of half-maximal effect; % is set by controls: 0 for no effect and ±100 for the full control effect; nearly all actives have a fitted effect of over 55% in size
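qHTS (up to 57 uM final) was run with 24 h compound exposure of reporter cells at 37 °C. Each well was multiplexed: SteadyGlo luminescence measured ATXN2-luciferase expression after a fluorogenic Gly-Phe-AFC viability readout (25 uM final).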
SW480 rereplic – inducers of DNA re-replication in SW480 colon cancer cells | 340,000 tested, 1.8% active | SW480 DNA re-replication, Hoechst DNA content imaging, 48 h | AID 624297 | Potency, µM (series often up to 46.1 µM), without a hit: at the highest dose re-replication activation, usual class: activators; note: potency is the fitted concentration of half-maximal effect; % of control where 0% means no effect; nearly all actives have a fitted effect of over 55% in size
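Per well, 250 cells were exposed to pinned compound for 48 hr. Nuclear DNA was visualised with Hoechst (40 min, 37 C) and total object intensity recorded by fluorescence scanning.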
IL-1B inflam inh – blocks inflammasome-driven IL-1 beta release. AID 743279. 360,000 tested, 4.7% active. THP-1 LPS/ATP IL-1B secretion, AlphaLISA, 16 h; stronger effect = lower value. activity change, % at 57.5 µM; in the data active = activity change below about -50%; inconclusive = mostly about -30% to -49%; note: % is set by controls: 0 for no effect and ±100 for the full control effect
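THP-1 cells pretreated 1 hr with compounds (up to 57.5 uM final), then stimulated with LPS (250 ng/mL final) plus ATP (1.25 mM final); secreted IL-1B measured by AlphaLISA after 16 hr, decreased signal indicating inhibition.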
PINK1 expr mod – PINK1 expression modulation; 410,000 tested, 0.2% active; PINK1 immunofluorescence, high-content cytometry, 24 h; AID 624263; Potency, µM (series often up to 76.6 µM), without a hit: top-dose activation (PINK1 increase), actives largely listed as activators; active = well fitted activation curve with a large enough effect; inconclusive = small, poorly fitted or top-dose-only effect; cell line not stated here; note: potency is the fitted concentration of half-maximal effect; % of control where 0% means no effect; nearly all actives have a fitted effect of over 65% in size
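A stable cell line was treated with compounds at 5 concentrations for 24 hours, with CCCP as control. PINK1 levels and mitochondrial localization were measured by immunofluorescence with mitochondrial, cell and nuclear markers after fixation, read by laser-scanning cytometry.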
MCF10A rereplic – inducers of DNA re-replication in MCF 10A breast cells; 350,000 tested, 2.9% active; MCF 10A DNA re-replication, Hoechst nuclear intensity, 48 h; Potency, µM (doses to about 46.1 µM), for inactives: at the top dose activity, positive = re-replication, hits mostly activators; note: potency is the fitted concentration of half-maximal effect; % of control where 0% means no effect; nearly all actives have a fitted effect of over 50% in size
* = called active by the depositor; [ ] = another dose, or the depositor's remark. Unless noted, calls come from the whole dose curve; as a rule, active = well fitted curve in the direction sought with a large enough effect; inconclusive = small, poorly fitted or top-dose-only effect, or another doubt; inactive = no such curve, though single readings can be large; an effect the other way counts as inactive or inconclusive.

For Cc1cccc(COCC(Cc2ccccc2)N2CCN(C(=O)c3cc(Cl)cc(Cl)c3)CCC2=O)c1 (centres undefined) the results were S2 tox inconclusive, ATXN2 expr inh inconclusive, SW480 rereplic 18µM*, IL-1B inflam inh -64*, PINK1 expr mod 7% and MCF10A rereplic 23µM*.
Screening CC(Oc1cccc(Cl)c1)C(=O)Nc1cc(Cl)ccc1N1CCOCC1 (centres undefined) returned S2 tox inactive, ATXN2 expr inh -28%, SW480 rereplic 9.2µM*, IL-1B inflam inh -14, PINK1 expr mod 5% and MCF10A rereplic inconclusive.
For Cc1ccc(S(=O)(=O)NCCC(=O)Nc2ccc(Cl)c(Cl)c2)cc1C the results were S2 tox inactive, SW480 rereplic 0%, IL-1B inflam inh -11, PINK1 expr mod 2% and MCF10A rereplic 16%.
Screening CCOC(=O)c1c(C)[nH]c(C)c1S(=O)(=O)NCC(=O)N1CCN(c2cccc(C)c2)C(C)C1 (centres undefined) returned S2 tox inactive, ATXN2 expr inh -14% and PINK1 expr mod 2%.
Screening O=C(CCCn1c(=O)c2ccccc2n(CC(=O)Nc2cccc(Cl)c2)c1=O)NCc1ccc2c(c1)OCO2 returned S2 tox inactive, ATXN2 expr inh -2% and PINK1 expr mod 3%.
COc1ccccc1NC(=O)c1cnc(SCC(=O)NCC2CCCO2)n(C)c1=O (centres undefined) was read as S2 tox inactive, ATXN2 expr inh -21%, SW480 rereplic inconclusive, IL-1B inflam inh -97*, PINK1 expr mod -1% and MCF10A rereplic inconclusive.
Screening COc1ccc(OCCCC(=O)Nc2ccc3c(c2)OCCO3)cc1 returned S2 tox inactive, ATXN2 expr inh 36%, SW480 rereplic 27%, IL-1B inflam inh -4, PINK1 expr mod -1%[38.3 µM] and MCF10A rereplic 21µM*.
Screening Nc1cc(N)[nH]c(=S)n1 returned PINK1 expr mod 2%.
Cc1cc(C)c(CSc2ncc(-c3ccc([N+](=O)[O-])cc3)[nH]2)c(C)c1 was read as S2 tox inactive, ATXN2 expr inh inconclusive, SW480 rereplic inconclusive, IL-1B inflam inh -59*, PINK1 expr mod inconclusive and MCF10A rereplic 18µM*.
Cc1cc2c(=O)n(Cc3ccco3)c(SCC(=O)N3CCCc4ccccc43)nc2s1 was read as S2 tox inactive, ATXN2 expr inh -31%, SW480 rereplic 14%, IL-1B inflam inh -67* and MCF10A rereplic -2%.
Screening CC(C)NC(=O)CSc1nc(Cc2ccccc2)nc2ccccc12 returned S2 tox inactive, ATXN2 expr inh -4%, SW480 rereplic -21%, IL-1B inflam inh -70*, PINK1 expr mod 2% and MCF10A rereplic inconclusive.
Screening CC(C)c1nc(SCC(=O)c2ccc(F)cc2)c2ccccc2n1 returned S2 tox inconclusive, ATXN2 expr inh -10%, SW480 rereplic inconclusive, IL-1B inflam inh -57*, PINK1 expr mod 7% and MCF10A rereplic 3.3µM*.
For O=C(CCCn1c(=O)c2cccn2c2cccnc21)Nc1ccccc1C(F)(F)F the results were PINK1 expr mod 0%.
For CCN(CC)C(=S)S the results were SW480 rereplic inconclusive and MCF10A rereplic 6%.
`O=C(Nc1cc(Br)c(O)c(Br)c1)c1cccc(NC(=O)c2ccco2)c1` gave S2 tox inactive, ATXN2 expr inh 12%, SW480 rereplic -27%, IL-1B inflam inh 2, PINK1 expr mod 4% and MCF10A rereplic 0.73µM*.
COc1ccc2c(c1)OC(c1ccccc1)(C(F)(F)F)NC2=O (centres undefined) was read as S2 tox inactive, ATXN2 expr inh -12%, SW480 rereplic 3%, IL-1B inflam inh -2, PINK1 expr mod 8% and MCF10A rereplic -3%.
CC(C)N(C(=O)CSc1ccc(S(=O)(=O)N2CCCCC2)cn1)c1ccccc1 was read as S2 tox inactive, ATXN2 expr inh -11%, SW480 rereplic -10%, IL-1B inflam inh -25, PINK1 expr mod -2% and MCF10A rereplic 5.8µM*.
Screening c1ccc2c(NC3CC3)nc(-c3ccoc3)nc2c1 returned PINK1 expr mod 2%.
CN(C)CCCN(C(=O)c1ccc(S(=O)(=O)N2CCc3ccccc32)cc1)c1nc2ccc(F)cc2s1 was read as S2 tox inactive, ATXN2 expr inh inconclusive, SW480 rereplic inconclusive, IL-1B inflam inh -81*, PINK1 expr mod -1% and MCF10A rereplic 6%.
Screening O=C(c1ccc(Cl)cc1)N1CCN(c2ccnc3cc(Cl)ccc23)CC1 returned S2 tox inactive, ATXN2 expr inh inconclusive, SW480 rereplic 1%, IL-1B inflam inh -92*, PINK1 expr mod -2% and MCF10A rereplic 24%.
Screening CCOc1ccc(C(=O)NCC(c2ccc3c(c2)OCO3)N2CCN(C)CC2)cc1 (centres undefined) returned S2 tox inconclusive, ATXN2 expr inh -1% and PINK1 expr mod -2%.
`COc1ccc(S(=O)(=O)NN(C)C)cc1N(C)S(=O)(=O)c1ccc(Cl)cc1` gave S2 tox inconclusive, ATXN2 expr inh -1%, SW480 rereplic -12%, IL-1B inflam inh 14, PINK1 expr mod -1% and MCF10A rereplic -8%.
`O=S(=O)(Nc1c(F)cccc1F)c1ccc(Cl)nc1` gave S2 tox inactive, ATXN2 expr inh -10%, SW480 rereplic 0.92µM*, IL-1B inflam inh 27, PINK1 expr mod 3% and MCF10A rereplic -17%.
For COCCSc1nnc(NC(=O)CS(=O)(=O)c2ccc(C)cc2)s1 the results were S2 tox inactive, ATXN2 expr inh -20%, SW480 rereplic -8%, IL-1B inflam inh 3, PINK1 expr mod 2% and MCF10A rereplic 0%.
For COc1ccccc1C(NC(C)=O)c1cc(Cl)c2cccnc2c1O (centres undefined) the results were S2 tox inactive, ATXN2 expr inh inconclusive, SW480 rereplic 0.58µM*, IL-1B inflam inh 112, PINK1 expr mod 12% and MCF10A rereplic inconclusive.
